# High-throughput results (PubChem BioAssay)
# FUS yeast rescue: suppressors of FUS proteinopathy in yeast; S. cerevisiae FUS-expressing, growth rescue, OD600, 24 h; Potency, µM (series often up to 76.6 µM), usual class: activators; hit rate 0.24% among 390,000; further: nearly all actives have a fitted effect of over 55% in size
#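 Quantitative HTS measuring growth restoration of FUS-toxic yeast. Galactose-induced cells (OD 0.005) were exposed 24hr at 30C to compounds at several concentrations, then absorbance at 600 nm was recorded.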
# Abeta rescue: compounds reversing amyloid beta toxicity in yeast; Potency, µM (top dose mostly 46.1 µM), most hits filed as activators; AID 1347071; yeast expressing A-beta42, growth rescue, OD600, 48 h; response scale: 0% DMSO, 100% iron-clioquinol control; hit rate 0.063% among 410,000; further: nearly all actives have a fitted effect of over 55% in size
#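 Yeast growth medium received pinned compounds, then yeast cells expressing toxic A-beta were added; plates incubated at 30 C for 48 hr. Growth read as absorbance at 600 nm, normalized to DMSO and equimolar FeCl3 plus clioquinol controls.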
# TDP43 rescue: TDP-43 toxicity inhibition in yeast | TDP-43 expressing yeast growth rescue, BacTiter-Glo, 24 h | Potency, µM (top dose mostly 46.1 µM), usual class: activators | hit rate 1.8% among 410,000 | AID 652104; further: nearly all actives have a fitted effect of over 50% in size
#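 Readout is BacTiter-Glo luminescence of cell growth, so inhibitors register as activators. TDP-43-expressing yeast at OD600=0.02 in galactose medium, after raffinose pregrowth to mid-log, were incubated with compound for 24 hr at 30 deg C.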
# aSyn rescue: rescues yeast growth from alpha-synuclein toxicity; AID 652106; hit rate 0.14% among 370,000; Potency, µM (doses to about 46.1 µM), actives largely listed as activators; Yeast expressing alpha-synuclein, growth rescue, BacTiter-Glo, 24 h; further: nearly all actives have a fitted effect of over 65% in size
#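 Rescue of yeast growth: cells expressing toxic alpha-synuclein, induced in galactose at OD600 0.02, incubated with compound 24 h at 30 C. ATP luminescence quantified growth; inhibitors of toxicity appear as activators.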
# Hits are given with their value; n = inactive; u = inconclusive; x = not tested or not shown; [ ] = another dose, or the depositor's remark. The list is not random: actives were taken first. Their share in the collection is about 2.1%. The call rests on the fitted dose curve; in most records, active means well fitted curve in the direction sought with a large enough effect; inconclusive means small, poorly fitted or top-dose-only effect, or another doubt; inactive means no such curve, though single readings can be large; an effect the other way counts as inactive or inconclusive.
SMILES,FUS yeast rescue,Abeta rescue,TDP43 rescue,aSyn rescue
O=C(COc1ccc(Br)cc1)N1CCN(c2ccc([N+](=O)[O-])c(N3CCCCC3)c2)CC1,n,n,8.9µM,n
CCOC(=O)[C@@H]1[C@H]2COc3ccccc3[C@H]2N2C(=O)N(c3ccc(Cl)cc3)C(=O)[C@]12C,u,n,35.5µM,n
CCCC(=O)N1c2ccccc2C(=C2SC(C(=O)OC)=C(C(=O)OC)S2)C(=S)C1(C)C,n,n,u,n
CCOc1ccc(C2=Nn3c(CC)nnc3SC2)cc1,n,n,17.8µM,n
CC(C)(C)NC(=O)C(c1cccc2ccccc12)n1c(=O)c(-c2ccccc2)nc2ccccc21 (stereo not drawn),n,n,35.5µM,n
CCc1ccc(CNC(=O)c2c(C)oc3ncn(CC(C)C)c(=O)c23)cc1,n,n,25µM,x
O=[N+]([O-])c1ccc(Cl)c(-c2ccc(/C=N/c3c(-c4ccco4)nc4ccccn34)o2)c1,n,n,n,n
COc1ccc(CCNc2cc(C)nc3c(-c4ccc(Cl)cc4)cnn23)cc1OC,u,n,17.8µM,n
Oc1ccc(Nc2nc(-c3cccnc3)cs2)cc1,n,n,n,n
CCCCc1ccc(C(=O)N/C(=C\c2ccc(C)cc2)C(=O)NC2CCCCC2)cc1,n,n,n,x
N#C/C(=C/c1ccc(N2CCCCC2)cc1)c1cccc(F)c1,n,n,n,n
C#CCN(C[C@H]1[C@H](OC(=O)NCc2ccco2)[C@H](OC(=O)NCc2ccco2)C[C@H]2C(=O)N(c3ccccc3)C(=O)[C@@H]12)S(=O)(=O)c1ccc(C)cc1,16µM,n,n,n
NC(=O)c1ccccc1N/C=C/C(=O)c1ccc(F)cc1,n,n,u,n
COc1ccccc1/C=C1/C(=O)N(c2cc(C)cc(C)c2)C(c2cccc([N+](=O)[O-])c2)S1(=O)=O (stereo not drawn),n,n,11.2µM,n
C=CCC[C@H](CCCCC)OC(=O)/C=C/[C@H](O)[C@@H](O)C[C@H](O)CC=C,n,n,n,u
O=C(COc1ccc(F)cc1Cl)Nc1cccc(S(=O)(=O)N2CCCC2)c1,n,n,35.5µM,n
COc1ccc(CNc2nc(-c3ccco3)nn2S(=O)(=O)c2ccc3ccccc3c2)cc1OC,u,n,n,x
CC(Oc1ccccc1)C(=O)Nc1ccccc1C(=O)OCc1cc(=O)n2nc(C3CC3)sc2n1 (stereo not drawn),n,n,n,x
CCCOc1cccc(C2c3c(oc4ccc(F)cc4c3=O)C(=O)N2CCCN2CCOCC2)c1 (stereo not drawn),n,n,n,x
N/C(=N\OC(=O)CC1CCCCC1)c1ccc([N+](=O)[O-])cc1,x,n,17.8µM,n
Cc1cccc(Cn2cc(C(=O)Nc3cc(F)ccc3F)ccc2=O)c1,u,u,22.4µM,u
COc1ccc(C(=O)N2CCC(n3nnc4cc(F)ccc43)CC2)cc1OC,n,n,n,n
O=C(Cc1ccc(F)cc1)Nc1nccs1,n,n,n,n
O=C(CN(C(=O)OCC1c2ccccc2-c2ccccc21)[C@@H](Cc1ccccc1)C(=O)O)OCc1ccc(C(=O)NCc2ccccc2)cc1,25.1µM,x,x,x
Cc1ccc(C(=O)c2cn(Cc3cccc(F)c3)c3nc(C)ccc3c2=O)cc1,n,n,14.1µM,x
SMILES,FUS yeast rescue,Abeta rescue,TDP43 rescue,aSyn rescue
COc1ccc(N(C)C(=O)c2ccc3c(Cl)c4c(nc3c2)CCCC4)c(OC)c1,u,n,n,n
COc1ccc(CNC(=O)CCCc2nnc3n(CCC(C)C)c(=O)c4sccc4n23)cc1,n,n,n,x
CCSc1ccc([C@@H]2[C@@H]3C(=O)N(CC)C(=O)[C@@H]3[C@]3(C(=O)OC)CCCCN23)cc1,n,n,25.1µM,n
Cc1nc(C(=O)Nc2cc(F)cc(Cl)c2)sc1C1(C)CC(c2ccccc2)=NO1 (stereo not drawn),u,n,12.6µM,n
CC(NC(=O)COC(=O)c1ccco1)C12CC3CC(CC(C3)C1)C2 (stereo not drawn),x,x,x,n
O=C(NCc1ccc2c(c1)OCO2)c1ccc2c(c1)OCCO2,n,u,25µM,n
Cc1cccc(NC(=S)N2CCCCC2)c1,x,u,n,n
COc1ccc2c(=O)c(-c3ccccc3)c(C)oc2c1,n,n,11.2µM,n
Cc1ccc(S(=O)(=O)N2[C@@H](c3ccccc3F)C(C(=O)O)=CC[C@H]2c2ccc3c(c2)OCO3)cc1,n,n,n,n
Clc1ccc(OCc2nnc(-c3ccccc3Br)o2)cc1,n,n,n,n
CC1=C(C(=O)OC2CCCCCC2)C(c2c(F)cccc2Cl)CC(=O)N1 (stereo not drawn),n,n,11µM,x
COc1ccc(-n2c(C)nc3c(cnn3-c3ccc(C)c(C)c3)c2=O)cc1Cl,n,n,n,x
Cn1nc(C(C)(C)C)cc1NC(=O)C1(C)CCN1C(=O)C1(c2ccccc2)CCCC1 (stereo not drawn),n,n,35.5µM,n
N/C(=N\OC(=O)CCC1CCCC1)c1cccc([N+](=O)[O-])c1,n,n,20µM,n
Cc1ccc(Cn2cnc3nc4c(cc3c2=O)CC(C)CC4)cc1 (stereo not drawn),n,n,n,x
Cc1c(NC(=O)C(C)OC(=O)c2c3c(nc4ccccc24)CCC3)c(=O)n(-c2ccccc2)n1C (stereo not drawn),22µM,n,n,n
COc1ccc(NC2=C(Cl)C(=O)N(c3ccccc3)C2=O)c(OC)c1,n,n,n,n
CCOC(=O)N1CCN(c2c(-c3ccc(C(C)C)cc3)c(=O)c2=O)CC1,n,n,20µM,n
CCc1ccccc1OCC(=O)Nc1ccc(F)c(S(=O)(=O)N2CCOCC2)c1,n,n,15.8µM,n
S=c1[nH]nc(COc2ccc(Cl)cc2)n1Cc1ccco1,n,12.6µM,u,n
Cc1cccc(C)c1NC(=O)[C@H]1CC(=O)O[C@@H]1c1ccccc1,n,x,x,x
CCN1CCN(Cc2ccc(NC(=O)c3cc(NC(=O)c4cc(-c5ccc(OC)cc5)n[nH]4)cc(OC)c3)cc2C(F)(F)F)CC1,28.2µM,n,n,n
CCc1ccc(N2C(=O)Cc3c2nc(N)c(C#N)c3N)cc1,25µM,n,n,n
CCc1ccccc1S(=O)(=O)Cc1ccc(C(=O)NCCc2ccc(Cl)cc2)o1,u,n,35.5µM,x
CCC(NC(=O)CN1CCN(c2cccc(OC)c2)CC1)c1ccccc1 (stereo not drawn),n,x,x,x
SMILES,FUS yeast rescue,Abeta rescue,TDP43 rescue,aSyn rescue
COC(=O)[C@]12C[C@H](CC(=O)NCc3cccc(C(F)(F)F)c3)C(=O)N(Cc3ccc(Cl)cc3Cl)C1=C[C@H](COCc1ccccc1)O[C@@H]2C,n,x,x,x
Cc1ccc(-c2nc(P(=O)(c3ccccc3)c3ccccc3)c(N3CCOCC3)o2)cc1,n,n,n,n
O=C(Nc1c(-c2ccccc2)nc2ncccn12)c1ccc(F)cc1,n,x,x,x
Cc1ccccc1OCCCc1c(C)n[nH]c1C,n,n,20µM,n
CC(=O)OC[C@@H]1CN(Cc2cccc(C(F)(F)F)c2)C[C@H](n2cnc3c(NCc4ccco4)ncnc32)O1,u,n,11.2µM,n
S=C(NCc1ccc2c(c1)OCO2)NCc1ccc2c(c1)OCO2,n,n,n,n
O=C1CCc2cc(S(=O)(=O)Nc3ccc4c(c3)OCCO4)ccc2N1,n,x,x,x
C=CCn1c(SCc2ccc(C#N)cc2)nnc1-c1ccco1,n,x,x,x
CCN(CC)C(=O)CC[C@@H]1CC[C@]2(CCCN(Cc3ccccn3)C2)O1,n,x,x,x
